Screening data (PubChem)
The sample as a whole holds a higher share of hits than the screen did.
Peg3 imprint: induces erasure of genomic imprints in mouse ES cells; mouse ES Peg3-LacZ reporter, beta-gal luminescence, 40 h; Potency, µM (top dose mostly 60.7 µM), actives largely listed as activators; 0.02% of 110,000 active; AID 1948
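Gelatin-coated wells received 300 freshly trypsinized female ES cells with a Peg3LacZ-Neo reporter on the maternal allele, then incubated 40 hours at 37C. BetaGlo was added for 5 minutes at room temperature before a single luminescence read.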
ERK AVP block: blocks ERK signaling stimulated by vasopressin | Potency, µM (highest dose often 57.5 µM), usual class: inhibitors | 0.99% of 72,000 active | AID 995 | HEK293-V1b, vasopressin-stimulated pERK AlphaScreen; further: nearly all actives have a fitted effect of over 55% in size
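HEK293 cells stably expressing V1b receptor, seeded overnight in 1% FBS, were treated with compounds for 30 min at 37C, then stimulated 5 min with 25 nM vasopressin; phospho-ERK read by AlphaScreen SureFire after lysis.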
IkB signaling: suppresses IkB signaling in ABC-DLBCL reporter cells | ABC-DLBCL IkBa-CBG/CBR dual luciferase ratio, 4 h; response scale: scaled: untreated 0%, proteasome inhibitor 100% | Potency, µM (highest dose often 57.1 µM) | 0.04% of 110,000 active; active means well fitted curve in the direction sought with a large enough effect in the signal ratio, not every such curve was filed as active; inconclusive means small, poorly fitted or top-dose-only effect, or a change in a side signal; the % refers to the signal ratio;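 further: the direction sought is a rising ratio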
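Curves were fitted separately to fusion (green), unfused (red) and ratio luminescence, then classed by r2, magnitude and activity. Cells: OCI-Ly3, 4 h compound plus doxycycline at 37C; 10 uM MG-132 defined full response.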
CRE-bla Fsk: modulators of forskolin-stimulated CRE signaling in CHO cells | CHO CRE-bla reporter (cAMP response element driving beta-lactamase), forskolin EC10, beta-lactamase ratio | Potency, µM (series often up to 38.2 µM), hits mostly activators | 2.5% of 71,000 active | AID 662; active means well fitted activation curve with a large enough effect in the signal ratio, with a control signal flat, not every such curve was filed as active; inconclusive means small, poorly fitted or top-dose-only effect, or effect the other way, or a change in a side signal; the % refers to the signal ratio
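Modulation of forskolin signalling: compounds in titration series added with EC10 NKH 477 to CHO cells carrying a CRE-driven beta-lactamase reporter, 3 h, 37C. CCF4 FRET ratio (460/530 nm, ex 405 nm) gives %activity and AC50.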
Large screens that a line does not name were inactive. Unless noted, the call rests on the fitted dose curve; in most records, active means well fitted curve in the direction sought with a large enough effect; inconclusive means small, poorly fitted or top-dose-only effect, or another doubt; inactive means no such curve, though single readings can be large; an effect the other way counts as inactive or inconclusive.

N#CC(=NCCO)C1=C(O)c2ccccc2C1=O	none
CO[C@@H]1COC(=O)C/C=C\[C@H](C)COC(=O)[C@H](C)NC(=O)C/C=C\[C@H]1C	none (no result: Peg3 imprint, IkB signaling, CRE-bla Fsk)
CCCS(=O)(=O)NCCc1csc(-c2cccnc2)n1	none (no result: ERK AVP block)
Cc1ccc(S(=O)(=O)c2c(N)n(/N=C/c3ccco3)c3nc4ccccc4nc23)cc1C	CRE-bla Fsk 10µM
COC(=O)c1ccc(NC(=O)c2ccc(CN3CCOCC3)cc2)cc1	ERK AVP block inconclusive
Cc1nc(SCC(=O)N2CCN(c3ccccc3)CC2)c2oc3ccccc3c2n1	ERK AVP block inconclusive, CRE-bla Fsk inconclusive
Cc1nc(SCCO)c2oc3ccccc3c2n1	ERK AVP block inconclusive, CRE-bla Fsk 12.6µM
COc1ccc(OC)c(Nc2c3c(nc4ccccc24)CCC3)c1	none (no result: ERK AVP block, CRE-bla Fsk)
O=c1c2[nH]c3ccccc3c2ncn1Cc1ccccn1	CRE-bla Fsk 10µM
COc1cc2c(C(=O)NCc3ccccn3)cn(CC(C)C)c(=O)c2cc1OC	CRE-bla Fsk 7.94µM (no result: ERK AVP block)
CCOC(=O)Nc1cc(OC)c(OC)cc1Cc1nccc2cc(OC)c(OC)cc12	CRE-bla Fsk 6.31µM
COC(=O)C1=CN(CC2CCCO2)C=C(C(=O)OC)C1c1cc(OC)c(OC)c(OC)c1 (stereo not drawn)	CRE-bla Fsk 10µM
Cc1cccn2c(=O)c3cc(C(=O)N4CCc5ccccc54)n(C)c3nc12	CRE-bla Fsk inconclusive
c1ccc(CCN2CCN(c3ncnc4c3cnn4-c3ccccc3)CC2)cc1	ERK AVP block 16µM
COc1ccc(OC)c(-c2cc(C(=O)Nc3cc(C)on3)no2)c1	ERK AVP block inconclusive
COc1ccc(-c2cc(-c3c(O)c(OC)c4occc4c3OC)[nH]n2)cc1OC	IkB signaling inconclusive, CRE-bla Fsk 10µM
CCNc1nc2c(c(=O)[nH]c(=O)n2C)n1Cc1ccc(F)cc1	CRE-bla Fsk 10µM (no result: ERK AVP block)
COC(=O)c1[nH]c2ccc(C)cc2c1NC(=O)CN1CCN(Cc2ccccc2)CC1	ERK AVP block inconclusive, IkB signaling inconclusive
CC[C@@H]1[C@H]2CCCCN3[C@@H]2[C@@H](C[C@H]3[C@@H]2C[C@H](C)C(=O)O2)[C@@H]2[C@H]1OC(=O)[C@H]2C	CRE-bla Fsk inconclusive (no result: Peg3 imprint, ERK AVP block)
OC[C@@H]1O[C@@H](n2cnc3c(N[C@@H]4C[C@@H]5CC[C@H]4C5)ncnc32)[C@@H](O)[C@H]1O	none (no result: Peg3 imprint)
O=C1CC(O)(C(F)(F)F)Oc2c1ccc1ccccc21 (stereo not drawn)	ERK AVP block 15.8µM, IkB signaling inconclusive, CRE-bla Fsk inconclusive
Cc1nc(SCC#N)c2c(C)c(C)sc2n1	ERK AVP block inconclusive, CRE-bla Fsk 2µM
O=C(C(Cc1ccccc1)n1cccc1)N1CCCCC1 (stereo not drawn)	none
N#Cc1cccc(-c2nc(NCCN3CCOCC3)c3ccccc3n2)c1	Peg3 imprint inconclusive, ERK AVP block inconclusive, CRE-bla Fsk 10µM
N#CCCn1c(=O)c(-c2cc(F)cc(F)c2)nc2cnc(OCc3ccccc3)nc21	CRE-bla Fsk inconclusive (no result: Peg3 imprint)
COc1cccc(C2NC(C(=O)O)CCC2C)c1 (stereo not drawn)	none (no result: Peg3 imprint, IkB signaling, CRE-bla Fsk)
c1ccc2c(c1)ncn2Cc1nnc2sc(-c3ccc4c(c3)OCO4)nn12	CRE-bla Fsk 12.6µM
COC(=O)c1cc(OC)c(OC)cc1NC(=O)C1CCC(=O)N1S(=O)(=O)c1ccc(C)cc1 (stereo not drawn)	ERK AVP block 25.1µM, CRE-bla Fsk 10µM
Nc1ccn([C@H]2O[C@@H](COP(=O)(O)O)[C@@H](O)[C@H]2O)c(=O)n1	none
Cn1c(=O)c2c(nc(NCc3ccco3)n2C/C=C/c2ccccc2)n(C)c1=O	ERK AVP block 31.6µM, IkB signaling inconclusive, CRE-bla Fsk inconclusive
COc1ccccc1C1C=C(c2ccc(C)cc2)Nc2nnnn21 (stereo not drawn)	CRE-bla Fsk inconclusive
CO[C@H]1COC(=O)[C@H](C)NC(=O)C/C=C\[C@@H](C)[C@H](OC)COC(=O)C/C=C\[C@@H]1C	none (no result: Peg3 imprint, IkB signaling, CRE-bla Fsk)
COc1ccc2[nH]cc(CCNc3nc(-c4ccc(C(=O)N(C)C)cc4)nc4ccccc34)c2c1	CRE-bla Fsk 0.32µM
CCOc1cc(C(=O)Nc2ccc3c(c2)OCO3)ccc1OC(F)F	ERK AVP block 20µM
COc1ccc(OC)c(NC(=O)CN(c2ccc(OC)c(Cl)c2)S(C)(=O)=O)c1	ERK AVP block inconclusive, CRE-bla Fsk 5.01µM
Cc1ccccc1Nc1nc(N)nc(CSc2nc3ccccc3c(=O)n2CCCO)n1	CRE-bla Fsk 6.31µM
COc1ccc(OC)c(CNC(=O)COc2cc(=O)n(C)c3ccccc23)c1	CRE-bla Fsk 10µM
Cc1cccc(S(=O)(=O)C(C#N)c2nc3ccccc3nc2N2CC(C)OC(C)C2)c1 (stereo not drawn)	CRE-bla Fsk inconclusive
Cc1nn(Cc2ccc(Cl)c(Cl)c2)c(C)c1NC(=O)c1cc(-c2ccc3c(c2)OCO3)on1	IkB signaling inconclusive, CRE-bla Fsk 10µM
Cc1csc(NC(=O)CSCC(=O)Nc2ccccc2)n1	ERK AVP block 31.6µM
